Screening data: PubChem BioAssay, several laboratories
PKA-R1A act: activates the PKA-R1A holoenzyme complex. P00514+P68181. AID 504707. activation, % at 11.4 µM. PKA-R1A dissociation, Cy5-IP20 fluorescence polarization; scaled: DMSO 0%, 113 µM cGMP 100%. 340,000 tested, 0.083% active;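 active = percent activation above the mean of all tested compounds plus 3 SD, cut at about 19% in these data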;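 note: higher means more PKAc released from R1A so a rise in polarization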
Neddyl block: cullin neddylation inhibition; inhibition, % at 25 µM; TR-FRET cullin neddylation, biochemical; 360,000 tested, 0.58% active; in the data active = inhibition above about 36%
Target sequence (P61081 whole entry, looked up): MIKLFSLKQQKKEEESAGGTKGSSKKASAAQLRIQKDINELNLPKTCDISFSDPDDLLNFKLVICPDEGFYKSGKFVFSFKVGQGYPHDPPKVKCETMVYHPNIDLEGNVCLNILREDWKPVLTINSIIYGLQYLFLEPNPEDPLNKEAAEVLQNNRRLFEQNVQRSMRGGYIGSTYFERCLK
Target sequence (Q13564 whole entry, looked up): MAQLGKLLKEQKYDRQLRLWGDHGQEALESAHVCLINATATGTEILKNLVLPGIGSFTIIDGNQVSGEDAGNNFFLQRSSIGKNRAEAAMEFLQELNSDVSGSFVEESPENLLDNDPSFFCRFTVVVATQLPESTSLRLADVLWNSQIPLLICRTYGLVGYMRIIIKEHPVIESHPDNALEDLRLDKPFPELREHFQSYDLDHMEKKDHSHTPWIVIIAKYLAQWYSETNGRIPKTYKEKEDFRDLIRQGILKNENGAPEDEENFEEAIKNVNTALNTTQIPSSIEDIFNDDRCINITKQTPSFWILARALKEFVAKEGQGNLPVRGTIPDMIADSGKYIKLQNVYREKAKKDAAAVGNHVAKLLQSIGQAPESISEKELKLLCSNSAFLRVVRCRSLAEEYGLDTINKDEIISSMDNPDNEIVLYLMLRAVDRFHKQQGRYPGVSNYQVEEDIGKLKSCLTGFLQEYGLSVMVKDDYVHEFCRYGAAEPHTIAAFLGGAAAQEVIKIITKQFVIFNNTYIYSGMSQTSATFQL
PKA-R2B act: activates the human PKA-R2B holoenzyme complex. P22694+P31323. PKA-R2B holoenzyme dissociation, Cy5-IP20 fluorescence polarization; R2B truncated from residue 108, S112A mutant; 0% DMSO only, 100% 113 µM cGMP. activation, % at 11.4 µM. 340,000 tested, 0.079% active. AID 504700;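 active = activation above a cutoff set at the mean over all compounds plus 3 SD, cut at about 18% in these data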;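 note: higher means more holoenzyme dissociation and a rise in polarization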
Rpn11 block: Rpn11 (human) deubiquitinase inhibition; 360,000 tested, 0.59% active; human 26S proteasome, Ub4-pepOG fluorescence polarization; 20S core pre-blocked with epoxomicin; O00487; AID 588493; calls only at 20 µM;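 active = inhibition at 20 µM, scaled to each plate's controls, above about 33%, limit read from the data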
Rpn11 inh conf: confirmation of human proteasome Rpn11 inhibitors; shares compounds with Rpn11 block; purified human 26S proteasome, Ub4-pepOG fluorescence polarization; proteasome pretreated with epoxomicin; inhibition, % at 20 µM; 1,900 tested, 29% active; AID 602318
MMP-2 inh: blocks human MMP-2, flagging nonselective RPN11 hits; shares compounds with Rpn11 block; inhibition, % at 20 µM; recombinant MMP-2, FRET peptide cleavage fluorescence; 1,900 tested, 4% active; AID 602330;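 note: human MMP-2 activated beforehand with APMA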
Thrombin FP: counter-screen for RPN11 inhibitors: inhibition of bovine thrombin; shares compounds with Rpn11 block; inhibition, % at 20 µM; AID 602333; 1,900 tested, 13% active; bovine thrombin cleavage of Ub4-pepOG, fluorescence polarization;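 active = mean inhibition at least 40% at 20 µM, or signal 3 deviations below plate average, so some actives read negative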
Hits are given with their value; 0 = inactive; - = no result shown; + = active, no number. Rows were chosen to be rich in hits. Some 1.3% of all compounds tested hit in one or more screens of this group. Cut-off read from the data, not from the text of the source, unless noted: active = inhibition above about 40%; inactive = the rest.

SMILES	PKA-R1A act	Neddyl block	PKA-R2B act	Rpn11 block	Rpn11 inh conf	MMP-2 inh	Thrombin FP
Cc1nc(SCc2nc3ccccc3[nH]2)c2oc3cc(Br)ccc3c2n1	0	0	0	+	45	0	43
CC(C(=O)Nc1nc2ccccc2s1)n1cc([N+](=O)[O-])cn1 (stereo not drawn)	0	0	0	0	-	-	-
Clc1cccc2sc(N3CCOCC3)nc12	0	0	0	+	0	0	0
O=[N+]([O-])c1ccc(/C=N/N=C/c2ccc([N+](=O)[O-])o2)o1	0	0	0	0	-	-	-
COc1ccc(NC(=O)c2c(C(F)(F)F)nn(C)c2Cl)cc1	-	0	-	0	-	-	-
Clc1cccc2sc(N3CCCC3)nc12	0	0	0	0	-	-	-
O=C(Nc1ccc2c(c1)CCC2)c1ccc(Br)o1	0	0	0	+	0	0	0
CCn1nnnc1NCc1ccc(N2CCCC2)cc1	0	0	0	+	0	0	0
COc1ccc(C(=O)Nc2ccc(Cl)cc2C(=O)N2CCCC(C)C2)cc1OC (stereo not drawn)	0	0	0	0	-	-	-
COc1ccc(-c2nc3ccccc3c(=O)n2CCCN2CCOCC2)cc1	0	0	0	0	-	-	-
Cc1cc(NS(=O)(=O)c2ccc(NC(=O)c3cc4ccccc4o3)cc2)nc(C)n1	0	0	0	0	-	-	-
Cc1ccc(CCC(=O)Nc2ccccc2C(=O)O)o1	0	0	0	0	-	-	-
CC(=O)OCC1OC(n2c(-c3ccc(Cl)cc3)ccc(C#N)c2=S)C(OC(C)=O)C(OC(C)=O)C1OC(C)=O (stereo not drawn)	0	0	0	+	0	0	0
Cc1cc2ncn(/N=C/c3ccc([N+](=O)[O-])o3)c2cc1C	0	0	0	+	50	0	0
Cc1cc2nc(-c3ccc(=O)[nH]c3)n(C)c2cc1C	0	0	0	0	-	-	-
O=C(CCCN1C(=O)C2CC=CCC2C1=O)Nc1ccccc1F (stereo not drawn)	0	0	0	0	-	-	-
Cc1cc(NC(=O)CCC(=O)N(c2ccccc2)C(C(=O)NCC2CCCO2)c2cccnc2)no1 (stereo not drawn)	0	0	0	+	0	0	0
COCCNC(=O)c1c(NC(=O)c2nc(SC)ncc2Cl)sc2c1CCCC2	0	0	0	+	45	0	0
Cc1nc(NC(=O)c2cccc(Cl)c2)sc1C(=O)N1CCCCC1	0	0	0	0	-	-	-
Cc1ccccc1-c1csc(C(O)c2ccc(F)c(F)c2)n1 (stereo not drawn)	-	0	-	0	-	-	-
CCOc1ccc(N2C(=O)/C(=C\c3ccc(O)c(OC)c3)S(=O)(=O)C2c2cccc([N+](=O)[O-])c2)cc1 (stereo not drawn)	0	0	0	+	0	0	0
CC(C)c1ccc(NC2CCCN(C(=O)c3ccsc3)C2)cc1 (stereo not drawn)	0	0	0	0	-	-	-
N=c1c(C(=O)NC2CCCCC2)cc2c(=O)n3ccccc3nc2n1Cc1ccc(F)cc1	0	-	0	+	0	0	0
Cc1ccc(CSc2nnc(SCC(=O)N/N=C/c3c[nH]c4ccccc34)s2)cc1	0	0	0	+	93	0	0
CS(=O)(=O)N1CCN(c2ccc([N+](=O)[O-])c(NCc3ccc(Cl)cc3)c2)CC1	0	0	0	+	0	0	0
SMILES	PKA-R1A act	Neddyl block	PKA-R2B act	Rpn11 block	Rpn11 inh conf	MMP-2 inh	Thrombin FP
CN1C(CCl)Nc2cc(Cl)c(S(N)(=O)=O)cc2S1(=O)=O (stereo not drawn)	0	0	0	0	-	-	-
O=C(O)c1cc(-c2ccco2)nn1-c1ccc(Cl)cc1	0	0	0	0	-	-	-
CN1CCc2c(sc3c2C(=O)NC(c2cn(Cc4ccccc4)c4ccccc24)N3)C1 (stereo not drawn)	0	0	0	+	59	0	41
COc1ccc(-c2ccc3c(c2)S(=O)(=O)c2cccc(C(=O)N4CCN(c5c(Cl)cncc5Cl)CC4)c2C3=O)cc1OC	0	0	0	+	43	0	0
CCN(CC)C(=O)COc1ccc2c3c(c(=O)oc2c1C)CCCC3	0	-	0	0	-	-	-
O=C(O)c1cc(-c2ccco2)nn1-c1cccc(Cl)c1	0	0	0	+	0	0	0
COc1cccc(N2CCN(c3nc(C)cc(=O)[nH]3)CC2)c1	0	0	0	0	-	-	-
Nc1nnnn1/N=C/c1ccc(O)cc1	0	0	0	0	-	-	-
Cc1ccc(C(=O)NCCCNc2ccc(C(F)(F)F)cc2[N+](=O)[O-])cc1	0	0	0	+	0	0	0
Cc1nnc(SCc2nc3sc4c(c3c(=O)[nH]2)CCCC4)[nH]c1=O	0	0	0	+	0	0	84
Oc1c(Cl)cc(Cl)c2cccnc12	0	0	0	+	0	0	0
CN1CCc2c(sc(/N=C/c3c[nH]c4ccccc34)c2C(N)=O)C1	-	0	-	+	0	0	0
CC1CC(C)CN(CCCNC(=O)CN2C(=O)COc3ccc(S(=O)(=O)N4CCOCC4)cc32)C1 (stereo not drawn)	0	0	0	0	-	-	-
CC1(C)CN(c2ccccc2)C(=O)[C@H]1CC(=O)Nc1ccccc1	0	0	0	0	-	-	-
COc1ccc(NS(=O)(=O)c2cc([N+](=O)[O-])ccc2N/N=C/c2c(C)[nH]c3ccccc23)cc1	0	0	0	+	44	0	0
C/C(=N\Nc1ccc([N+](=O)[O-])cc1)c1ccc(-n2nncc2C)cc1	0	0	0	+	0	0	0
CCC(=O)c1ccc(OCC(=O)NC2(C#N)CCCCC2)cc1	0	0	0	0	-	-	-
COc1cc(/C=N/NC(=O)c2cccnc2)ccc1OCC(=O)Nc1ccccc1Cl	0	-	0	+	+	0	0
Cc1ccc(-n2cccc2/C=C2/C(=N)N3C(=NC2=O)SN=C3S(C)(=O)=O)cc1Cl	0	0	0	+	160	0	109
CCn1c(=N)n(CC(O)c2ccco2)c2ccccc21 (stereo not drawn)	0	0	0	0	-	-	-
COc1cc(C(=O)Nc2nnc(-c3sccc3C)s2)cc(OC)c1OC	0	0	0	+	0	0	64
CC1(C(=O)NS(=O)(=O)c2ccccc2Cl)CCN1C(=O)Cc1ccccc1Cl (stereo not drawn)	-	0	-	0	-	-	-
O=C1NC(=Nc2ccccc2)S/C1=C\C=C\c1ccco1	0	0	0	+	0	52	0
COc1cccc(C(C)=C2SC(=S)NC2=O)c1	0	0	0	0	-	-	-
CCCCn1nnnc1C1(C)CCC(=O)N1CCOc1ccccc1 (stereo not drawn)	-	0	-	-	-	-	-
COC(=O)c1sccc1NC(=O)Nc1cccc(F)c1	0	0	0	0	-	-	-
CCSc1nc2sc3c(c2c(=O)n1-c1ccccc1)CCN(C)C3	0	0	0	+	0	0	0
